Source: PubChem BioAssay
IL1B secr inh: qHTS for Inhibitors of Inflammasome Signaling: IL-1-beta AlphaLISA Primary Screen; activity change, % at 57.5 µM; THP-1 LPS/ATP IL-1B secretion, AlphaLISA, 16 h; active compounds read low; hit rate 4.7% among 360,000; in the data active = activity change below about -50%; inconclusive = mostly about -30% to -49%
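THP-1 cells pretreated 1 hr with compounds (up to 57.5 uM final), then stimulated with LPS (250 ng/mL final) plus ATP (1.25 mM final); secreted IL-1B measured by AlphaLISA after 16 hr, decreased signal indicating inhibition.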
TDP1 block: qHTS Assay for Inhibitors of Tyrosyl-DNA Phosphodiesterase (TDP1); Tyrosyl-DNA phosphodiesterase 1 (Homo sapiens), Q9NUW8; recombinant TDP1, AlphaScreen DNA substrate cleavage; Potency, µM (highest dose often 130 µM), for inactives: top-dose activity change, negative = inhibition, most hits filed as inhibitors; hit rate 0.28% among 350,000; also: potency is read from the fitted curve at half-maximal effect; nearly all actives have a fitted effect of over 40% in size
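Steps: enzyme plus compound, 15 min RT; add biotin/phosphotyrosine-FITC oligonucleotide (15 nM final), react 5 min; add donor/acceptor beads (10 ug/ml final), 10 min; read AlphaScreen. Tdp1 at 1 nM final.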
Six1-Eya2 blk: qHTS Assay for Inhibitors of the Six1/Eya2 Interaction. hit rate 0.56% among 360,000. Homeobox protein SIX1 (Homo sapiens) + Protein phosphatase EYA2 (Homo sapiens), …. activity change, % (concentration not given with the values). AID 651725, 2012. AlphaScreen GST-Six1/His-Eya2 binding, biochemical; active compounds read low; in the data active = activity change below about -65%; inconclusive = mostly about -30% to -63%
Target sequence (O00167 whole entry, looked up): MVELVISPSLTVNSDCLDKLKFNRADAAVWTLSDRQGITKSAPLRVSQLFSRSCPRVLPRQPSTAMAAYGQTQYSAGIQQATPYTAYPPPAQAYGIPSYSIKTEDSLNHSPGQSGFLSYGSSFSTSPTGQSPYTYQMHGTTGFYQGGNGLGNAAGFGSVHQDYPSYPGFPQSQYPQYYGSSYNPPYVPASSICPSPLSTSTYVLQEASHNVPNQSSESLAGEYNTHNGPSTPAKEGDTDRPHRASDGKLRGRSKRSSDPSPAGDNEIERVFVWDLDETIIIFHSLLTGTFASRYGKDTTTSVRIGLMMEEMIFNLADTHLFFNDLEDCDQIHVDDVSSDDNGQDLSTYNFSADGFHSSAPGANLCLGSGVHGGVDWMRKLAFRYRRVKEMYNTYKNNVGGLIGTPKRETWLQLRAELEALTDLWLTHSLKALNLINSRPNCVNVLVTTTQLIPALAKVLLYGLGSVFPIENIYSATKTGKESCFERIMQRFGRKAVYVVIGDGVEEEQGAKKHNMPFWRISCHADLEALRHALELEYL
Target sequence (Q15475 whole entry, looked up): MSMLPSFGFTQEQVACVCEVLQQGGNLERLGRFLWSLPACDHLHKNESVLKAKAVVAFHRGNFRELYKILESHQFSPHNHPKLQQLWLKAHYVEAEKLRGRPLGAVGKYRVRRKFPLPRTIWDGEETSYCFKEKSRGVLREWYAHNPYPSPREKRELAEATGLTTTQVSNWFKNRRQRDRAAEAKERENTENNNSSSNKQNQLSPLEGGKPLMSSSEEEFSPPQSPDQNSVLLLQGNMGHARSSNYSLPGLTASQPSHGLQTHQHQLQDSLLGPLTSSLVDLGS
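Compounds are tested against tagged Six1 and Eya2 proteins bridged by glutathione donor and nickel acceptor beads; after a one-hour incubation at 37 °C without light, AlphaScreen emission is recorded.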
TDP1 cell CPT: qHTS for Inhibitors of human tyrosyl-DNA phosphodiesterase 1 (TDP1): qHTS in cells in presence of CPT; chicken DT40 Tdp1-/-;hTDP1 cells + 20 nM CPT, ATP luminescence, 48 h; Potency, µM (series often up to 46.2 µM), for inactives: at the highest dose activity change, negative = growth inhibition, hits mostly inhibitors; hit rate 12% among 420,000; AID 686979, 2013; also: potency is read from the fitted curve at half-maximal effect; nearly all actives have a fitted effect of over 55% in size
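Chicken DT40 Tdp1-/- cells complemented with human TDP1, 400 cells/well, exposed to compounds plus 20 nM camptothecin for at least 48 h at 37 C; viability read as ATP content by CellTiter-Glo luminescence.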
CtBP-E1A inh: qHTS Assay for Inhibitors of the CtBP/E1A Interaction; CtBP / adenovirus E1A interaction (AlphaScreen); AlphaScreen GST-E1A/His-CtBP binding, 1536-well; active compounds read low; activity change, % (concentration not given with the values); hit rate 0.49% among 340,000; AID 651724, 2012; in the data active = activity change below about -65%; inconclusive = mostly about -30% to -63%
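In 5 uL wells, 23 nL compound meets equimolar GST-E1A and His-CtBP (5X stock 125 nM each) for 2 h, 37 °C. Beads (5X, 50 ug/mL) then 1 h, 37 °C, dark.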
DT40 TDP1 no CPT: qHTS for Inhibitors of human tyrosyl-DNA phosphodiesterase 1 (TDP1): qHTS in cells in absence of CPT; DT40 Tdp1-/- hTDP1 cells, no CPT, ATP luminescence, 48 h; Potency, µM (highest dose often 46.2 µM), for inactives: at the highest dose activity change, negative = growth inhibition, most hits filed as inhibitors; hit rate 15% among 420,000; AID 686978, 2013; also: potency is read from the fitted curve at half-maximal effect; nearly all actives have a fitted effect of over 55% in size
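Chicken DT40 Tdp1-/- cells complemented with human TDP1, screened without camptothecin (DMSO vehicle only), 400 cells/well. Compounds pin-transferred, cells incubated at 37 °C for at least 48 hr. Growth read as ATP-dependent luminescence (CellTiter-Glo, 30 min at RT).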
* hit, by the source's call; [ ] = remark or other dose. The list is not random: actives were taken first. Their share in the collection is about 18%. Unless noted, calls follow the shape of the dose curve; as a rule, active = well fitted curve in the direction sought with a large enough effect; inconclusive = small, poorly fitted or top-dose-only effect, or another doubt; inactive = no such curve, though single readings can be large; an effect the other way counts as inactive or inconclusive. % is scaled to controls: 0 for no effect and ±100 for the full control effect.

For COC(=O)C1=C(c2ccc3ccccc3c2)C[C@@H]2CC[C@H]1N2C(=O)NCCCOC(C)C the results were IL1B secr inh 7, TDP1 block 1%, Six1-Eya2 blk 5, TDP1 cell CPT inconclusive, CtBP-E1A inh 1 and DT40 TDP1 no CPT 15µM*.
`CCOCCCn1c(N)c(C(=O)Nc2sc3c(c2C(=O)OC)CCCC3)c2nc3ccccc3nc21` gave IL1B secr inh 5, TDP1 block -10%, Six1-Eya2 blk -24, TDP1 cell CPT 21µM*, CtBP-E1A inh 7 and DT40 TDP1 no CPT 21µM*.
Screening O=C(c1cnccn1)N1CCC2(CC1)CN(Cc1ccncc1)C2 returned TDP1 cell CPT 6% and DT40 TDP1 no CPT -10%.
Screening CC(C)COC(=O)n1c(=O)oc2cc(S(=O)(=O)N3CCCCC3)ccc21 returned IL1B secr inh 5, TDP1 block 5%, Six1-Eya2 blk 0, TDP1 cell CPT inconclusive, CtBP-E1A inh 6 and DT40 TDP1 no CPT inconclusive.
COC(=O)C1=C(c2ccc3ccccc3c2)C[C@@H]2CC[C@H]1N2C(=O)NC1Cc2ccccc2C1 was read as IL1B secr inh -7, TDP1 block -2%, Six1-Eya2 blk -6, TDP1 cell CPT inconclusive and DT40 TDP1 no CPT inconclusive.
For O=C(C1CCCCC1)N1CCC(c2nc3c(nnn3Cc3c(F)cccc3Cl)c(=O)[nH]2)CC1 the results were IL1B secr inh -11, TDP1 block -5%, Six1-Eya2 blk 3, TDP1 cell CPT -19%, CtBP-E1A inh 6 and DT40 TDP1 no CPT inconclusive.
`O=C(O)c1cc(O)c(O)c(O)c1` gave TDP1 block inconclusive, TDP1 cell CPT 0.58µM* and DT40 TDP1 no CPT 0.92µM*.
Screening C=C(C)[C@]12C[C@@H](C)[C@@]34O[C@](Cc5ccccc5)(O[C@@H]1[C@@H]3C=C(COC(=O)Cc1ccc(O)c(OC)c1)C[C@]1(O)C(=O)C(C)=C[C@@H]41)O2 returned TDP1 block 12%.
CC(=O)C1=C(O)[C@@H]2[C@@H]3c4c[nH]c5cccc(c45)C[C@@H]3C(C)(C)N2C1=O was read as TDP1 block 11%, TDP1 cell CPT 6.7µM* and DT40 TDP1 no CPT 4.2µM*.
`Cc1ccc(OCCOc2cccc(C=C3C(=O)NC(=O)NC3=O)c2)cc1` gave IL1B secr inh -5, Six1-Eya2 blk 15, TDP1 cell CPT inconclusive and DT40 TDP1 no CPT 18µM*.
For CC(=O)[O][Hg][c]1ccccc1 the results were TDP1 block 32µM*, TDP1 cell CPT 0.16µM* and DT40 TDP1 no CPT 0.16µM*.
Screening Cc1nc2n(c(=O)c1CCN1CCC(c3noc4cc(F)ccc34)CC1)CCCC2 returned IL1B secr inh 5, TDP1 block -12%[56.1 µM], Six1-Eya2 blk 2, TDP1 cell CPT inconclusive, CtBP-E1A inh 0 and DT40 TDP1 no CPT inconclusive.
C=C1[C@@H](O)C2C=CC[C@H](C)C(=O)[C@@](C)(O)C=C[C@@H](OC(C)=O)[C@@]23C(=O)N[C@H](Cc2ccccc2)[C@@H]3[C@@H]1C (some centres undefined) was read as TDP1 block -5%[56.1 µM], TDP1 cell CPT 0.27µM* and DT40 TDP1 no CPT 0.24µM*.
For CCN(CC)c1ccc(N=Cc2c(O)n(-c3ccccc3)c(=O)[nH]c2=O)cc1 the results were IL1B secr inh 35, TDP1 block 3%, Six1-Eya2 blk -6, TDP1 cell CPT inconclusive and DT40 TDP1 no CPT inconclusive.
For Oc1ccccc1-[n+]1c(-c2ccccc2)cc(-c2ccccc2)c(O)c1-c1ccccc1 the results were IL1B secr inh 4, TDP1 block -4%, Six1-Eya2 blk -14, TDP1 cell CPT inconclusive and DT40 TDP1 no CPT inconclusive.
For CC1=CC(=C2C(=O)NC(=S)NC2=O)C=C(C(F)(F)F)N1C the results were IL1B secr inh -16, Six1-Eya2 blk -7, TDP1 cell CPT -2%, CtBP-E1A inh -12 and DT40 TDP1 no CPT -1%.
S=c1nc(-c2ccccc2)n(-c2ccccc2)[nH]1 was read as IL1B secr inh 0, Six1-Eya2 blk 5, TDP1 cell CPT inconclusive, CtBP-E1A inh 4 and DT40 TDP1 no CPT -11%.
`O=c1c2ccccc2nc(/C=C/c2ccccc2O)n1-c1ccc(Br)cc1` gave TDP1 block -7%[12.3 µM], TDP1 cell CPT inconclusive and DT40 TDP1 no CPT 16µM*.
Cc1cc(-c2ccccc2)cc(-c2ccccc2)[n+]1CCc1ccccc1 was read as IL1B secr inh inconclusive, TDP1 block 2%, Six1-Eya2 blk -3, TDP1 cell CPT 0.18µM*, CtBP-E1A inh 2 and DT40 TDP1 no CPT 0.21µM*.
For Cc1cccc(NC(=O)Cn2cc(C(=O)c3ccccc3)c3ccccc32)c1C the results were TDP1 block 2%, TDP1 cell CPT inconclusive and DT40 TDP1 no CPT inconclusive.
CCN(CC)c1ncnc2c1ncn2[C@@H]1O[C@H](COP(=O)(O)OP(=O)(O)C(Br)(Br)P(=O)(O)O)[C@@H](O)[C@H]1O was read as TDP1 block 8%[56.1 µM].
COc1ccc(-n2c(/C=C/c3ccc(O)cc3)nc3ccccc3c2=O)cc1 was read as IL1B secr inh -54*, Six1-Eya2 blk -5, TDP1 cell CPT 23µM*, CtBP-E1A inh -10 and DT40 TDP1 no CPT 21µM*.
`CCOc1ccc(N=Cc2c(O)n(C(C)(C)C)c(=O)[nH]c2=O)cc1` gave IL1B secr inh inconclusive, TDP1 block -11%, Six1-Eya2 blk 1, TDP1 cell CPT -16%, CtBP-E1A inh 1 and DT40 TDP1 no CPT inconclusive.
CCN(CC)Cc1c[nH]c2ccccc12 was read as IL1B secr inh -25, TDP1 block 11%, Six1-Eya2 blk -1, TDP1 cell CPT 10µM*, CtBP-E1A inh 8 and DT40 TDP1 no CPT 16µM*.
CCOc1ccc(CN(CCc2ccc3c(c2)OCO3)Cc2cccc(C)c2)cc1 was read as TDP1 cell CPT 16µM* and DT40 TDP1 no CPT 13µM*.
For O=c1[nH]c(=O)n(-c2ccccc2)c(O)c1/C=C1/C(c2ccccc2)=Nc2ccccc21 the results were IL1B secr inh 22, TDP1 block -6%, Six1-Eya2 blk 1, TDP1 cell CPT 2.1µM*, CtBP-E1A inh -1 and DT40 TDP1 no CPT 2.3µM*.
